Measurements from PubChem BioAssay (EPA / NIEHS).
Records with an inconclusive call do not appear. Active and inactive are the calls of the source. The calls were made as follows, unless noted: active = hit-call score of the fitted dose curve at least 0.9, where 1 is the maximum; inconclusive = response in the unintended direction; inactive = score below 0.9.

Key:
[1] = ATG_TCF_b_cat_CIS: Attagene CIS-FACTORIAL HepG2 Assay for human T-Cell-Factor with beta-catenin (TCF/b-cat) (AID 2282965; active = hit-call score of the fitted dose curve at least 0.9, where 1 is the maximum; inactive = score below 0.9); conditions: HepG2 TCF/beta-catenin cis-reporter transcription, actives raise or lower the signal
Summary of the method: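 Endogenous TCF/LEF activity read as reporter transcript level via RT-PCR and capillary electrophoresis fluorescence in transfected HepG2, 24 h exposure; gain or loss of signal fitted against DMSO controls.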

[2] = ATG_TAL_CIS: Attagene CIS-FACTORIAL HepG2 Assay for human TAL Basal Promoter (AID 2282966; active = hit-call score of the fitted dose curve at least 0.9, where 1 is the maximum; inactive = score below 0.9;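 also: background control endpoint measuring basal TAL promoter reporter mRNA not a specific factor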); conditions: HepG2 Attagene cis-factorial TAL promoter reporter; actives raise or lower the signal
Summary of the method: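 Transiently transfected HepG2 (cis-regulated reporter units), 24 h treatment, mRNA read by fluorescent CE after RT-PCR; bidirectional fit, DMSO baseline.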

[3] = ATG_TGFb_CIS: Attagene CIS-FACTORIAL HepG2 Assay for human Transforming Growth Factor (TGF) (AID 2282967; active = hit-call score of the fitted dose curve at least 0.9, where 1 is the maximum; inactive = score below 0.9); conditions: HepG2 Attagene CIS TGFb reporter, mRNA transcription; actives raise or lower the signal
Summary of the method: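 Transient MRTU transfection of HepG2 (FuGene 6). Dose 24 h. TriZol RNA, oligo(dT) RT, PCR, 6-FAM primer extension, HpaI cut, CE. Bidirectional fit, DMSO = baseline.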

[4] = biological target: Steroid hormone receptor ERR1 (Homo sapiens) (UniProt P11474); assay: ATG_ERRa_TRANS: Attagene TRANS-FACTORIAL HepG2 Assay for human Estrogen-Related Receptor alpha (ERRa) (AID 2282971); conditions: HepG2 Attagene TRANS reporter, ERRa transactivation
Summary of the method: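 HepG2 cells transiently transfected with multiplexed GAL4-UAS reporter units reading chimeric ERRa-Gal4 activity; 24 h compound exposure. Reporter mRNA measured by RT-PCR, 6-FAM labelling, HpaI digest and capillary electrophoresis; gain of signal fitted versus DMSO baseline.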

[5] = biological target: X-box-binding protein 1 (Homo sapiens) (UniProt P17861); assay: ATG_Xbp1_CIS: Attagene CIS-FACTORIAL HepG2 Assay for human X-box Binding Protein 1 (XBP1) (AID 2282972; active = hit-call score of the fitted dose curve at least 0.9, where 1 is the maximum; inactive = score below 0.9); conditions: HepG2 XBP1 cis-element reporter, Attagene multiplex; actives raise or lower the signal
Summary of the method: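 Reporter transcripts were quantified by RT-PCR with fluorescent primer extension and capillary electrophoresis after 24 h chemical exposure. Cells: transiently transfected HepG2 carrying cis-regulated reporter constructs; data fitted bidirectionally relative to DMSO.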

[6] = ATG_M_06_TRANS: Attagene TRANS-FACTORIAL HepG2 Assay for M06 Transcription Factor (Internal Marker) (AID 2282983); conditions: HepG2 Attagene TRANS M06 internal marker reporter
Summary of the method: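 In this multiplexed HepG2 system, compounds are incubated 24 h with cells carrying GAL4-UAS reporter units. Reporter RNA is amplified and resolved by capillary electrophoresis, and induction is scored against DMSO.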

[7] = biological target: Transcriptional activator Myb (Homo sapiens) (UniProt P10242); assay: ATG_Myb_CIS: Attagene CIS-FACTORIAL HepG2 Assay for human Myeloblastosis (Myb) Proto-Oncogene Transcription Factor (AID 2282986; active = hit-call score of the fitted dose curve at least 0.9, where 1 is the maximum; inactive = score below 0.9); conditions: HepG2 Attagene CIS-FACTORIAL Myb reporter transcription; actives raise or lower the signal
Summary of the method: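 Multiplexed cis-reporter system in HepG2: transient transfection, 24 h treatment, mRNA readout by RT-PCR and capillary electrophoresis. Both increases and decreases are scored versus DMSO negative control.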

[8] = ATG_M_19_TRANS: Attagene TRANS-FACTORIAL HepG2 Assay for M19 Transcription Factor (Internal Marker) (AID 2282974); conditions: HepG2 Attagene TRANS-FACTORIAL M19 internal marker reporter
Summary of the method: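 Gain-of-signal in reporter mRNA, relative to DMSO, was scored from capillary electrophoresis fluorescence. HepG2 cells carried transiently transfected multiple reporter transcription units and were incubated with test chemicals for 24 h.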

[9] = ATG_GAL4_TRANS: Attagene TRANS-FACTORIAL HepG2 Assay for GAL4 (Internal Marker) (AID 2282976); conditions: HepG2 Attagene TRANS GAL4 internal marker reporter
Summary of the method: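 HepG2 cells transiently transfected with multiplexed GAL4-UAS reporter constructs were dosed for 24 h. Reporter mRNA was measured by RT-PCR, 6-FAM primer extension, HpaI digestion and capillary electrophoresis, and gain of signal was fitted relative to DMSO.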

[10] = biological target: Oxysterols receptor LXR-beta (Homo sapiens) (UniProt P55055); assay: ATG_LXRb_TRANS: Attagene TRANS-FACTORIAL HepG2 Assay for human Liver X Receptor beta (LXRb) (AID 2282981); conditions: HepG2 Attagene TRANS GAL4-LXRb reporter, mRNA
Summary of the method: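 After 24 h of chemical treatment, transfected HepG2 cells yield total RNA; reporter cDNA is PCR-amplified, FAM-labelled, HpaI-cut and run on capillary electrophoresis. Signal reflects chimeric LXRb-Gal4 activity on GAL4-UAS reporters.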

[11] = biological target: Nuclear receptor subfamily 4 group A member 2 (Homo sapiens) (UniProt P43354); assay: ATG_NURR1_TRANS: Attagene TRANS-FACTORIAL HepG2 Assay for human Nuclear Receptor Related Protein 1 (NURR1) (AID 2282985); conditions: HepG2 Attagene TRANS reporter, mRNA readout
Summary of the method: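 Measures transcriptional activation by an exogenous NR-Gal4 chimera in transfected HepG2 liver cells. After 24 h, reporter RNA is reverse-transcribed, amplified and resolved by capillary electrophoresis; DMSO defines baseline.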

[12] = biological target: Estrogen-related receptor gamma (Homo sapiens) (UniProt P62508); assay: ATG_ERRg_TRANS: Attagene TRANS-FACTORIAL HepG2 Assay for human Estrogen-Related Receptor gamma (ERRg) (AID 2282977); conditions: HepG2 Attagene TRANS reporter, ERRg transactivation;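 also: hits increase reporter signal over DMSO so potencies reflect activators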
Summary of the method: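 Exogenous NR-Gal4 chimera activity was assessed in HepG2 cells bearing transfected GAL4-UAS reporters. After 24 h dosing, total RNA underwent RT-PCR, fluorescent primer extension and HpaI digestion before capillary electrophoresis, with gain of signal scored against DMSO.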

[13] = biological target: Oxysterols receptor LXR-alpha (Homo sapiens) (UniProt Q13133); assay: ATG_LXRa_TRANS: Attagene TRANS-FACTORIAL HepG2 Assay for human Liver X Receptor alpha (LXRa) (AID 2282980); conditions: HepG2 Attagene TRANS reporter, LXRa transactivation
Summary of the method: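 HepG2 cells were transiently transfected with multiplexed reporter units driven by chimeric LXRa–GAL4 fusion proteins, then dosed for 24 h. Reporter mRNA was quantified by RT-PCR, fluorescent labelling and capillary electrophoresis; gain of signal fitted against DMSO baseline.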

[14] = biological target: Hepatocyte nuclear factor 4-alpha (Homo sapiens) (UniProt P41235); assay: ATG_HNF4a_TRANS: Attagene TRANS-FACTORIAL HepG2 Assay for human Hepatocyte Nuclear Factor 4 alpha (HNF4a) (AID 2282982); conditions: HepG2 HNF4a transactivation reporter, mRNA readout
Summary of the method: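 Multiplexed reporter assay: transfected HepG2, 24 h exposure, total RNA → oligo(dT) RT → PCR → 6-FAM extension → HpaI digest → CE fluorescence. DMSO = negative control.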

[15] = ATG_M_32_TRANS: Attagene TRANS-FACTORIAL HepG2 Assay for M32 Transcription Factor (Internal Marker) (AID 2282984); conditions: HepG2 Attagene TRANS M32 internal marker reporter;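 also: transcript level of a background control reporter unit measured by RT-PCR and capillary electrophoresis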
Summary of the method: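 Cell-based TRANS-format assay in HepG2: exogenous chimeric GAL4 reporter units transiently expressed, compounds applied 24 h. Reporter mRNA detected by RT-PCR plus capillary electrophoresis; this readout is an internal background marker.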

[16] = ATG_VDRE_CIS: Attagene CIS-FACTORIAL HepG2 Assay for human Vitamin D Receptor Element (VDRE) (AID 2282968; active = hit-call score of the fitted dose curve at least 0.9, where 1 is the maximum; inactive = score below 0.9); conditions: HepG2 VDRE cis-reporter transcription, actives raise or lower the signal
Summary of the method: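 Measures endogenous factor activity through cis-element-driven reporter transcripts in transiently transfected HepG2. Cells are treated 24 h; reporter mRNA is quantified by RT-PCR and capillary electrophoresis; fitting is bidirectional.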

[17] = biological target: Glucocorticoid receptor (Homo sapiens) (UniProt P04150); assay: ATG_GR_TRANS: Attagene TRANS-FACTORIAL HepG2 Assay for human Glucocorticoid Receptor (GR) (AID 2282978); conditions: HepG2 Attagene TRANS GR reporter, mRNA transcription;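 also: activators score as hits since higher reporter transcript over DMSO is fitted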
Summary of the method: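 HepG2 transient transfection, multiple reporter units, GAL4-UAS under NR-GAL4 chimera control. 24 h treatment. Reporter mRNA by RT-PCR/CE fluorescence, DMSO as negative control.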

[18] = biological target: Bile acid receptor (Homo sapiens) (UniProt Q96RI1); assay: ATG_FXR_TRANS: Attagene TRANS-FACTORIAL HepG2 Assay for Farnesoid X Receptor (FXR) (AID 2282979); conditions: HepG2 Attagene TRANS FXR-GAL4 reporter transcription;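 also: hits raise reporter mRNA above DMSO so AC50 marks FXR activation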
Summary of the method: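 HepG2 cells transiently transfected with reporter constructs in which a chimeric FXR-GAL4 protein drives a GAL4-UAS reporter; 24 h compound exposure. Reporter mRNA measured by RT-PCR, FAM labelling, HpaI digestion and capillary electrophoresis; gain-of-signal versus DMSO.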

[19] = biological target: Estrogen receptor (Homo sapiens) (UniProt P03372); assay: ATG_ERa_TRANS: Attagene TRANS-FACTORIAL HepG2 Assay for human Estrogen Receptor alpha (ERa) (AID 2282970); conditions: HepG2 Attagene TRANS ERa GAL4 reporter, mRNA
Summary of the method: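 One of 30 multiplexed endpoints from a HepG2 TRANS system, this one reports ERa-Gal4-driven reporter mRNA. Transcripts were quantified 24 hours post-dosing by fluorescent RT-PCR and capillary electrophoresis, with activity scored as induction over DMSO.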

Measured: AC50

Hepatocyte nuclear factor 4-alpha (Homo sapiens), sequence (P41235 whole entry, looked up): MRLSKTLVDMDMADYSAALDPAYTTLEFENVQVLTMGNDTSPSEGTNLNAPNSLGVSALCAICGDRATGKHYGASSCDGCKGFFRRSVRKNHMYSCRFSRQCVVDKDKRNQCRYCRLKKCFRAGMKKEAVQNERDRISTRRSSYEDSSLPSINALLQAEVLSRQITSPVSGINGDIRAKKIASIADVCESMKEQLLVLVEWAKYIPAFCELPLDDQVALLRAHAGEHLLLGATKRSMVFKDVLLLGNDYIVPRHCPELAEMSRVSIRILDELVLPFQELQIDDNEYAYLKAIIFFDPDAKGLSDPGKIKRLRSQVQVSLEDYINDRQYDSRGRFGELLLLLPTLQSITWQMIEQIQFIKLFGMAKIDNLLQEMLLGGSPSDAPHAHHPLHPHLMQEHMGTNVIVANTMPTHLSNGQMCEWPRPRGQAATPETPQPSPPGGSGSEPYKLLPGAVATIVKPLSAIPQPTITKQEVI
Nuclear receptor subfamily 4 group A member 2 (Homo sapiens), sequence (P43354 whole entry, looked up, the tested form may be a part): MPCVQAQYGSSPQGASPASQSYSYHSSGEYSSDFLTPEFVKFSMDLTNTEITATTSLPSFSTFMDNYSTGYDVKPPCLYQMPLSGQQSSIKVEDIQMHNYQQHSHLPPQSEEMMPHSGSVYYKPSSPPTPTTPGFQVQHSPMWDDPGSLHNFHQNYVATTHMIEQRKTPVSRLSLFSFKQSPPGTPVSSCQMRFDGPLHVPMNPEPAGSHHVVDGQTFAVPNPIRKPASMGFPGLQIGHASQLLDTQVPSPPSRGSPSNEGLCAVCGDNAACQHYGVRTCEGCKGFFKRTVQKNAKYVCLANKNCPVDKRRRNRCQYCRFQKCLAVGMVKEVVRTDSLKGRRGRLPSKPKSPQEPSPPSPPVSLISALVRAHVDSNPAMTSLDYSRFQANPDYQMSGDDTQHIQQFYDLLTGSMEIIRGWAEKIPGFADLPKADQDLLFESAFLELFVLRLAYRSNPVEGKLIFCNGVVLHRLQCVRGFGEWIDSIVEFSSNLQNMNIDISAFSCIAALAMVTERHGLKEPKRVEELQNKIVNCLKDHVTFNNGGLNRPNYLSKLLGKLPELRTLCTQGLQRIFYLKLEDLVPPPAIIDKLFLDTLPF
X-box-binding protein 1 (Homo sapiens), sequence (P17861 whole entry, looked up): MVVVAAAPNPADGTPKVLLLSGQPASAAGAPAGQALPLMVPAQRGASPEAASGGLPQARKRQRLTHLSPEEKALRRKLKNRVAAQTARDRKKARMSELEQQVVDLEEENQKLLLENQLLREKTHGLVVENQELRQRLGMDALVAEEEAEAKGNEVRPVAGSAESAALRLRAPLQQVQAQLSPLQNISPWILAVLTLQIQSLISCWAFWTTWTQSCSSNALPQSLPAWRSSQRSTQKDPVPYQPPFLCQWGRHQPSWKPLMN
Oxysterols receptor LXR-alpha (Homo sapiens), sequence (Q13133 whole entry, looked up, the tested form may be a part): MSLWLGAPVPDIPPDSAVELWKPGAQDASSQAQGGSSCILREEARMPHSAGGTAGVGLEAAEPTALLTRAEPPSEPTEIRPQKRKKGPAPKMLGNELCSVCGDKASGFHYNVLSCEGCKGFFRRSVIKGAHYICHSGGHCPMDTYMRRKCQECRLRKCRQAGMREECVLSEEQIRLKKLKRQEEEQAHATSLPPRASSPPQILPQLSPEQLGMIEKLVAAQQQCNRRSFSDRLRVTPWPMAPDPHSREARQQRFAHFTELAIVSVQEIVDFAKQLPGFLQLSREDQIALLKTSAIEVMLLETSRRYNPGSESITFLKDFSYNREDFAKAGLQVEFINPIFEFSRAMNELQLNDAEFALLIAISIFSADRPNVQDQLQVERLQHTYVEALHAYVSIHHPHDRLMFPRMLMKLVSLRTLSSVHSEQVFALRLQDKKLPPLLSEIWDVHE
Transcriptional activator Myb (Homo sapiens), sequence (P10242 whole entry, looked up): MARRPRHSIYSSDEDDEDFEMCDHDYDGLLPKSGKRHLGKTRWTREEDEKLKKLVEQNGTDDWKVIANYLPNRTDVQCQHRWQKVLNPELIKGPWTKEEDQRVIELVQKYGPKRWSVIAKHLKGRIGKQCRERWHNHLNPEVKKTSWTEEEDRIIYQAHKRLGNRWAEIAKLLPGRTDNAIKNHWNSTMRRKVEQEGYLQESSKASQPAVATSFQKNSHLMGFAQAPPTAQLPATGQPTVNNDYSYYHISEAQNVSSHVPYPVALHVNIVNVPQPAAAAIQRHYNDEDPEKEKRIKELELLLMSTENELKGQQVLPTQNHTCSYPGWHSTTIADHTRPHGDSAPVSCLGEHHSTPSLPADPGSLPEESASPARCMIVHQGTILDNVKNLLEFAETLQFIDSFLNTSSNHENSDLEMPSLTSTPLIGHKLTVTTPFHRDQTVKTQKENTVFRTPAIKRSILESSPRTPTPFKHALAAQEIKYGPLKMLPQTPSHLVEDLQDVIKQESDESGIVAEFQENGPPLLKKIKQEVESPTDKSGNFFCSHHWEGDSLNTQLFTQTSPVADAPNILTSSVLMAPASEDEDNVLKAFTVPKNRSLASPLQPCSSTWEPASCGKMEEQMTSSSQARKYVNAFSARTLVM
Oxysterols receptor LXR-beta (Homo sapiens), sequence (P55055 whole entry, looked up, the tested form may be a part): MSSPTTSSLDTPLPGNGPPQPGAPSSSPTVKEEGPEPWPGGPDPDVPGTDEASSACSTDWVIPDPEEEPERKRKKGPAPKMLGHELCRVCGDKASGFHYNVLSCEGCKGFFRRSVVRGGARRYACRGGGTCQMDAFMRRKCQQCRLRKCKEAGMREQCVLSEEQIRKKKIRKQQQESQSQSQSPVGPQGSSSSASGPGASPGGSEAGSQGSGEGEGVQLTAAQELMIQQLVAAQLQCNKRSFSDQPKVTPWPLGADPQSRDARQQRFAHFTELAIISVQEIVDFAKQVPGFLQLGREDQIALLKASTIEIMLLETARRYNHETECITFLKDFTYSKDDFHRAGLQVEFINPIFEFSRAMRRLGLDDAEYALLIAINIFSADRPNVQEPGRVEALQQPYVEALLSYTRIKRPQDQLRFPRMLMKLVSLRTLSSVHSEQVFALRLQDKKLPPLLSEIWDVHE
Steroid hormone receptor ERR1 (Homo sapiens), sequence (P11474 whole entry, looked up, the tested form may be a part): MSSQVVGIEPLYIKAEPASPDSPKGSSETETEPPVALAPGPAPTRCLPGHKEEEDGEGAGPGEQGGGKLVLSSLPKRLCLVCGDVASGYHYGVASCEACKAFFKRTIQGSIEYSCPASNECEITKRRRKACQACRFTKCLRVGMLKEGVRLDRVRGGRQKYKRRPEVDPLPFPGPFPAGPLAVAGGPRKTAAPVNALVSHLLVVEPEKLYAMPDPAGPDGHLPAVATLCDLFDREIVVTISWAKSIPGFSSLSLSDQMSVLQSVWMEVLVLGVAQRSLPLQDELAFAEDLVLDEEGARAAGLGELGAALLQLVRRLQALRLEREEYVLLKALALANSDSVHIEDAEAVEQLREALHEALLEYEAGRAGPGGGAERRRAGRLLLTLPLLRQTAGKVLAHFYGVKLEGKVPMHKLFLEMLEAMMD
Glucocorticoid receptor (Homo sapiens), sequence (P04150 whole entry, looked up, the tested form may be a part): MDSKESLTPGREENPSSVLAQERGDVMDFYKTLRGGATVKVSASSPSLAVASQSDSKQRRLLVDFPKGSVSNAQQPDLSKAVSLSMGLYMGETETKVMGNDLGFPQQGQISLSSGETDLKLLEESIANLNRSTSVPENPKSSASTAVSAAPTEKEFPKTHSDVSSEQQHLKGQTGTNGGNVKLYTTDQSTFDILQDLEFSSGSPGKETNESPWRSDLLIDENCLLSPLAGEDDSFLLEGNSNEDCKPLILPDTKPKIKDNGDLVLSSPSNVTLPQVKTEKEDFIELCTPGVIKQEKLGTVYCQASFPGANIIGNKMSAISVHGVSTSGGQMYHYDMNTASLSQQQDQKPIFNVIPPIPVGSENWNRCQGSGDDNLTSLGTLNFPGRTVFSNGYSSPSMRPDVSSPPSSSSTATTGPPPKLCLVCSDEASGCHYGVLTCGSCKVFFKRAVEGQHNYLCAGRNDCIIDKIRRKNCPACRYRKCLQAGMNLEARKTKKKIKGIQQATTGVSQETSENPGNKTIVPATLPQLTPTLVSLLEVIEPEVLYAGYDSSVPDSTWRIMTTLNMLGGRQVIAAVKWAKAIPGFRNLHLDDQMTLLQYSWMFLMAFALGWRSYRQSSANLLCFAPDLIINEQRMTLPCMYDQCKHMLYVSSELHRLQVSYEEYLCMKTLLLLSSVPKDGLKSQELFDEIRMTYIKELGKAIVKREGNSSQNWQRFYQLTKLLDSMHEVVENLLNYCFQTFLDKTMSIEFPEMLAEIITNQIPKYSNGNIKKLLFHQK
Bile acid receptor (Homo sapiens), sequence (Q96RI1 whole entry, looked up, the tested form may be a part): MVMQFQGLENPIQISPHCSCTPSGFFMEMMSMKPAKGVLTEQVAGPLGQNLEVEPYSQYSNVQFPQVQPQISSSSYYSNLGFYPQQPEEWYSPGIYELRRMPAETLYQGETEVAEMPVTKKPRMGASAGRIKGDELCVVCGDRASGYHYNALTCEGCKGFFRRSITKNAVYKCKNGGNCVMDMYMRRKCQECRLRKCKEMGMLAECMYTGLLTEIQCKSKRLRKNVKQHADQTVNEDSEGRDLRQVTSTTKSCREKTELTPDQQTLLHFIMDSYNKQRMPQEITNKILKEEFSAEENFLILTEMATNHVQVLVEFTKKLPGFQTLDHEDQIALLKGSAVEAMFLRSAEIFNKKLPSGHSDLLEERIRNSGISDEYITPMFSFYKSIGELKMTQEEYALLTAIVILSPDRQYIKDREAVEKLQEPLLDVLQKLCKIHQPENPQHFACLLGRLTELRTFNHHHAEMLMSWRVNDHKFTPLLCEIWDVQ

CCOC(=O)CCC(=O)OCC
inactive: [1] | [2] | [3] | [4] | [5] | [6] | [7]

NCCO
inactive: [1] | [2] | [3] | [5] | [8] | [9] | [10] | [11] | [7]

CC(=O)OCCOCCOCCOC(C)=O
inactive: [1] | [2] | [3] | [5] | [8] | [9] | [10] | [6]

COc1cc(/C=C/C(=O)CC(=O)/C=C/c2ccc(O)c(OC)c2)ccc1O
active: [1] 27.4 µM | [5] 33.4 µM
not listed: [9] | [16] | [17] | [18] | [19]
inactive: all other assays above

CCCCCCCC=O
inactive: [1] | [2] | [3] | [5] | [10] | [14] | [6] | [11]

NC(=O)Cn1c(=O)cc(CCN2CCN(c3nccc4sccc34)CC2)c2ccc(F)cc21
active: [1] 30.9 µM
not listed: [3] | [6] | [7] | [10] | [14] | [19]
inactive: all other assays above

CC(=O)OC/C=C(\C)CCC=C(C)C
inactive: [1] | [2] | [3] | [5] | [8] | [17] | [15] | [7]

COCCOCCOC
inactive: [1] | [2] | [16] | [5] | [8] | [9] | [18] | [13] | [10]

CN1CCCC1=O
inactive: [1] | [2] | [3] | [19] | [5] | [13] | [10] | [6] | [11]

O=C(O)Cc1ccccc1Nc1c(Cl)cccc1Cl
inactive: [2] | [5] | [8] | [9] | [15] | [11] | [7]
active: [1] 40.6 µM | [16] 16.2 µM

Cc1ccc(Cl)cc1
inactive: [1] | [2] | [3] | [5] | [8] | [10] | [14] | [6] | [15] | [11]

CCCCOC(=O)CCCCCCCCC(=O)OCCCC
inactive: [2] | [3] | [5] | [8] | [9] | [14] | [7]
active: [1] 146 µM
